The record followed here is PubChem BioAssay (NCATS).

Several values for one entry are separate records, joined by “and”; a condition that tells them apart may be missing. Identical values can stand only once. Records with an inconclusive call do not appear. Activity calls are given as the source filed them. Calls follow the shape of the dose curve; as a rule, active = well fitted cell-killing curve with a large enough effect; inconclusive = small, poorly fitted or top-dose-only effect, or effect the other way; inactive = flat fitted curve, though single readings scatter.
% is scaled to controls: 0 for no effect and ±100 for the full control effect.

This assay can be described thus: qHTS assay for cell viability of HEK293 cells (AID 743288). Also: nearly all actives have a fitted effect of over 50% in size. As to conditions: ATP luminescence (CellTiter-Glo), 18 h, active compounds read low. The source says:
National Center for Advancing Translational Sciences [NCATS]
NIH Chemical Genomics Center [NCGC]
U.S. Environmental Protection Agency [EPA]
National Institutes of Environmental Health Sciences [NIEHS]
National Toxicology Program [NTP]
U.S. Food and Drug Administration [FDA]
The CellTiter-Glo Luminescent Cell Viability Assay (Promega, Madison, WI) is a homogeneous method to determine the number of viable cells in culture based on quantitation of the ATP present, which signals the presence of metabolically active cells. This cell viability assay was used to screen environmental chemicals in the Hek293 cell line.
Tox21 Assay Protocol Summary:
Cell viability after compound treatment was measured using a luciferase-coupled ATP quantitation assay (CellTiter-Glo viability assay, Promega, Madison, WI) in parental HEK293 cells. Total intracellular ATP content corresponds to the number of metabolically competent cells after compound treatment. The cells were dispensed at 2,000 cells/5 uL/well in 1,536-well white/solid bottom assay plates using a Flying Reagent Dispenser (Aurora Discovery, San Diego, CA). The cells were incubated a minimum of 5 h at 37 C, followed by the addition of 23 nL of compounds dissolved in DMSO, positive controls or DMSO only using a pintool work station (Kalypsys, San Diego, CA). The assay plates were incubated for 18 h at 37 C, followed by the addition of 5 uL/well of CellTiter-Glo reagent. After 30 min incubation at room temperature, the luminescence intensity of the plates was measured using a ViewLux plate reader (PerkinElmer, Shelton, CT).
For `Nc1cccc([N+](=O)[O-])c1`, the max response was -2.77% (inactive).

Consider `BrC(Br)C(Br)Br`, for which the max response was 6.64% (inactive).

In the case of `Nc1nc(-c2ccccc2)cs1`, the max response is 0.545% (inactive). Next, `CCCCCCC=O`: 5.62% (inactive); `C=C(C)C(=O)OCCCCCC`: 6.76% (inactive). Next, `CC(C)=CCC/C(C)=C/C=O`: -7.6% (inactive) and -9.91% (inactive); `CCNc1cc(O)ccc1C`: 2.21% (inactive).

For `CC(=O)c1nccs1`, the max response was -7.91% (inactive). Next, `COc1cccc2sc(N)nc12`: -3.84% (inactive); `Cc1ccc(C#N)cc1`: -2.64% (inactive).

`O=CNc1ccccc1`: the max response was -2.01% (inactive). In the case of `C[C@@H]1O[C@@H](O[C@@H]2[C@@H](O)[C@H](OCCc3ccc(O)c(O)c3)O[C@H](CO[C@@H]3O[C@H](CO)[C@@H](O)[C@H](O)[C@H]3O)[C@H]2OC(=O)/C=C/c2ccc(O)c(O)c2)[C@H](O)[C@H](O)[C@H]1O`, the max response is -6.2% (inactive). Next, `Nc1cccc(O)c1`: 2.15% (inactive); `O=C(O)/C=C/C(=O)O`: -0.445% (inactive); `CC(C)=CCl`: -6.69% (inactive). The same measure for `c1ccc(Oc2ccccc2)cc1`: -1.32% (inactive) and 1.9% (inactive); for `CCCCC(CC)COC(=O)CCCCC(=O)OCC(CC)CCCC` (stereo not given): -4.22% (inactive) and -9.58% (inactive); for `CC(C)N(C)C`: 6.47% (inactive). Next, `Cc1ccccc1C=O`: 5.96% (inactive); `CC(C)=C1CCC(C)CC1=O` (stereo not given): 10.3% (inactive); `Cc1ccc(N(C)C)cc1`: -14.6% (inactive). On to `CCCCCCCCN`, for which the max response was -5.63% (inactive). The same measure for `O=[N+]([O-])c1cccc(Cl)c1`: -0.245% (inactive). The same measure for `CCCCC(CC)CNCC(CC)CCCC` (stereo not given): -4.58% (inactive); for `Cc1ccc2ccccc2c1[N+](=O)[O-]`: 1.17% (inactive); for `C=C(C)OC(C)=O`: -0.625% (inactive). As to `CCNc1ccccc1`, the max response was -1.34% (inactive). `CC(C)CCOC(=O)/C=C/c1ccccc1`: the max response is -10.1% (inactive). The same measure for `CCCC(C)CO` (stereo not given): -5.68% (inactive); for `COc1ccc(N)c(C)c1`: -3.7% (inactive). Next, `Cc1cccc(C(=O)O)c1[N+](=O)[O-]`: -1.21% (inactive); `CSc1ccc(C=O)cc1`: 8.71% (inactive); `CC(=O)C1(C)CC2=C(CCCC2(C)C)CC1C` (stereo not given): -9.23% (inactive). The same measure for `Cc1ccc(C)c([N+](=O)[O-])c1`: 4.94% (inactive). `O=Cc1c(Cl)cccc1Cl`: the max response is -9.95% (inactive). In the case of `CN(C)c1cccc(O)c1`, the max response is -2.96% (inactive). For `O=C(O)c1ccc(Cl)c(Cl)c1`, the max response was 1.65% (inactive). Next, `O=C(O)c1ccc(Cl)cc1Cl`: 4.16% (inactive); `NS(=O)(=O)O`: 3.9% (inactive); `C1CCCC1`: 0.668% (inactive).
